Measured values: PMC5540273 (PLoS ONE, 2017)
Values joined by “and” are separate entries in the source; they are usually repeats but may differ in a detail not shown here. Equal entries are not always repeated. Where two headings read alike, the source gives them in different places.

Legend:
Details in all cases: concentration: 1 μM, replicates: in singlicate, n = 1
YANK3 = tested on: T1, YANK3
T1 construct: gene STK32C

YES = tested on: T2, YES
T2 construct: gene YES1

YSK1 = tested on: T3, YSK1
T3 construct: gene STK25

YSK4 = tested on: T4, YSK4
T4 construct: gene MAP3K19

ZAK = tested on: ZAK
ZAP70 = tested on: ZAP70
p38-alpha = tested on: T5, p38-alpha
T5 construct: gene MAPK14

p38-beta = tested on: T6, p38-beta
T6 construct: gene MAPK11

p38-delta = tested on: p38-delta
p38-gamma = tested on: T7, p38-gamma
T7 construct: gene MAPK12
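Further: KINOMEscan kinase panel screen.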

| SMILES | %Inh (YANK3) [%] | %Inh (YES) [%] | %Inh (YSK1) [%] | %Inh (YSK4) [%] | %Inh (ZAK) [%] | %Inh (ZAP70) [%] | %Inh (p38-alpha) [%] | %Inh (p38-beta) [%] | %Inh (p38-delta) [%] | %Inh (p38-gamma) [%] | %Inh (YANK3; 1 µM) | %Inh (YES; 1 µM) | %Inh (YSK1; 1 µM) | %Inh (YSK4; 1 µM) | %Inh (ZAK; 1 µM) | %Inh (ZAP70; 1 µM) | %Inh (p38-alpha; 1 µM) | %Inh (p38-beta; 1 µM) | %Inh (p38-delta; 1 µM) | %Inh (p38-gamma; 1 µM) |
| --- | --- | --- | --- | --- | --- | --- | --- | --- | --- | --- | --- | --- | --- | --- | --- | --- | --- | --- | --- | --- |
| N#Cc1c(N2CCOCC2)sc(-c2ccn[nH]2)c1-c1ccc(Cl)cc1 | 16 | 7 | 0 | 28 | 0 | 0 | 7 | 14 | 0 | 6 |  |  |  |  |  |  |  |  |  |  |
| COc1ccc(Nc2nccc(N3CCC(NC(=O)Nc4cccc(C(C)=O)c4)C3)n2)cc1 (centres unmarked) [GSK1379731] | 0 | 0 | 0 | 7 | 0 | 0 | 0 | 0 | 42 | 0 |  |  |  |  |  |  |  |  |  |  |
| Cn1ccc2ncnc(Oc3ccc(NC(=O)Nc4ccncc4)c(Cl)c3)c21 | 9 | 0 | 3 | 0 | 0 | 7 | 0 | 18 | 4 | 8 |  |  |  |  |  |  |  |  |  |  |
| NCC(NC(=O)c1cc(-c2cn[nH]c2)c(-c2ccnc3[nH]ccc23)s1)c1ccccc1.O=C(O)C(F)(F)F.O=C(O)C(F)(F)F (centres unmarked) [GSK1325775] | 8 | 0 | 24 | 99.8 | 4 | 0 | 10 | 0 | 10 | 27 |  |  |  |  |  |  |  |  |  |  |
| COc1ccc(Nc2ncc(C#N)c(Nc3ccccc3C(N)=O)n2)cc1N1CCN(C)CC1.Cl [GSK1558669] | 48 | 98.8 | 95.2 | 99.7 | 64 | 98.1 | 0 | 0 | 0 | 32 |  |  |  |  |  |  |  |  |  |  |
| O=C1NC(=O)C(N2CCc3ccccc32)=C1c1cccc(Cl)c1 [SB-408010] | 17 | 0 | 0 | 0 | 14 | 29 | 7 | 7 | 15 | 0 |  |  |  |  |  |  |  |  |  |  |
| COCCNC(=O)c1ccc(-c2cc(C(=O)NC3CC3)cc(F)c2C)cc1 [GW868318] | 22 | 4 | 0 | 33 | 23 | 0 | 100 | 94 | 0 | 29 |  |  |  |  |  |  |  |  |  |  |
| NS(=O)(=O)CCc1cccc(Nc2nccc(-c3c(-c4cccc(NC(=O)c5c(F)cccc5F)c4)nn4ccccc34)n2)c1 [GSK336735] | 37 | 99.8 | 24 | 20 | 98.4 | 0 | 97.8 | 98.7 | 54 | 0 |  |  |  |  |  |  |  |  |  |  |
| COc1cc2c(cc1OCCN1CCN(C)CC1)ncc1c3ccc(C#N)cc3[nH]c21 | 35 | 3 | 0 | 89 | 0 | 0 | 0 | 1 | 7 | 35 |  |  |  |  |  |  |  |  |  |  |
| CC(C)(C)n1cnc2c(N)ncnc21 [SKF-97359] | 0 | 27 | 0 | 0 | 0 | 21 | 0 | 0 | 0 | 2 |  |  |  |  |  |  |  |  |  |  |
| Cl.Oc1cccc(Nc2ccnc3cc(-c4ccncc4)ccc23)c1 [GW494601] | 0 | 94.6 | 7 | 91.7 | 84 | 2 | 50 | 0 | 25 | 0 |  |  |  |  |  |  |  |  |  |  |
| Cc1nnc(-c2ccc3ncc(-c4ccc(S(C)=O)cc4)n3c2)o1 (centres unmarked) | 5 | 0 | 0 | 3 | 0 | 0 | 9 | 1 | 7 | 10 |  |  |  |  |  |  |  |  |  |  |
| COc1ccc(CNC(=O)NC2CCN(c3ccnc(Nc4ccc(OC)cc4)n3)C2)cc1 (centres unmarked) [GSK1379727] | 8 | 3 | 0 | 36 | 0 | 0 | 11 | 0 | 8 | 45 |  |  |  |  |  |  |  |  |  |  |
| O=C(NCCNc1ccnc(Nc2ccc(F)cc2)n1)Nc1ccccc1F [GSK1379880] | 0 | 9 | 0 | 26 | 0 | 0 | 0 | 0 | 52 | 0 |  |  |  |  |  |  |  |  |  |  |
| Cc1cccc(-c2nc(Nc3ccc4ncsc4c3)c3ccccc3n2)n1 [GW867588] | 29 | 0 | 0 | 11 | 0 | 10 | 0 | 0 | 0 | 0 |  |  |  |  |  |  |  |  |  |  |
| Nc1nccc(-c2c(-c3ccc(F)cc3)ncn2C2CCN(CC(F)(F)F)CC2)n1 [SB-236560] | 0 | 8 | 0 | 0 | 0 | 49 | 96.6 | 11 | 8 | 0 |  |  |  |  |  |  |  |  |  |  |
| CN(C1=C(c2ccccc2)C(=O)NC1=O)c1ccccc1 [SB-334860] | 17 | 17 | 21 | 9 | 79 | 0 | 0 | 5 | 22 | 5 |  |  |  |  |  |  |  |  |  |  |
| CN1c2ccc(CNc3ccc(F)cc3)cc2-c2c(cnn2C)S1(=O)=O | 0 | 0 | 0 | 0 | 0 | 0 | 0 | 0 | 0 | 14 |  |  |  |  |  |  |  |  |  |  |
| Cc1cccc(-c2nc(-c3ccc(S(C)(=O)=O)cc3)sc2-c2ccncc2)c1 | 23 | 0 | 18 | 9 | 30 | 0 | 92.4 | 0 | 19 | 12 |  |  |  |  |  |  |  |  |  |  |
| CC(C)Oc1ccc2c(-c3ccnc(Nc4ccc(N5CCN(C)CC5)cc4)n3)cnn2n1 [GW696155] | 0 | 54 | 71 | 99.8 | 0 | 65 | 17 | 0 | 72 | 62 |  |  |  |  |  |  |  |  |  |  |
| CC(C)(CN)c1nc(-c2ccc(Cl)c(O)c2)c(-c2ccncc2)[nH]1.O=C(O)C(F)(F)F [SB-477794] |  |  |  |  |  |  |  |  |  |  | 86% and 83% | 88% and 86% | 6% and 96.1% | 87% and 65% | 100% and 59% | 58% and 0% | 99.8% and 99.3% | 53% and 58% | 29% and 0% | 19% and 63% |
| [2H]C([2H])(c1cccc(C(F)(F)F)c1C)n1ccn2c(=O)nc(N3CCOCC3)cc12 [GSK2336394] | 0 | 7 | 0 | 26 | 4 | 24 | 0 | 0 | 46 | 0 |  |  |  |  |  |  |  |  |  |  |
| COc1ccc(S(=O)(=O)NC2CCN(c3cc(C)nc(Nc4cccc(C#N)c4)n3)CC2)cc1.O=C(O)C(F)(F)F [GSK1653539] | 0 | 4 | 20 | 0 | 0 | 0 | 9 | 0 | 28 | 0 |  |  |  |  |  |  |  |  |  |  |
| Cl.Cl.Cl.Fc1ccc(-c2ncn(C3CCNCC3)c2-c2ccnc(Nc3ccccc3)n2)cc1 [SB-238039] |  |  |  |  |  |  | 100 | 100 |  |  | 58% and 48% | 22% and 26% | 10% and 0% | 39% and 0% | 11% and 0% | 12% and 14% |  |  | 98.6% and 99.7% | 93.1% and 100% |
| Cn1cc(-c2ccc3c(c2)CCN3C(=O)Cc2ccccc2Cl)c2c(N)ncnc21 [GSK2608885] | 23 | 99.7 | 20 | 0 | 97.9 | 0 | 99.9 | 99.5 | 26 | 20 |  |  |  |  |  |  |  |  |  |  |
| CN(C(=O)c1ccc(-c2cc(-c3c[nH]nc3-c3ccccn3)ccn2)cc1)C1CCOCC1 [GW810083] | 0 | 0 | 0 | 0 | 18 | 13 | 10 | 3 | 5 | 0 |  |  |  |  |  |  |  |  |  |  |
| NCCNS(=O)(=O)c1ccc(-c2ccnc3[nH]ccc23)cc1 [GSK977617] |  |  |  |  |  | 0 |  | 0 |  |  | 8% and 0% | 11% and 0% | 32% and 25% | 98.1% and 97.3% | 18% and 0% |  | 0% and 8% |  | 65% and 49% | 29% and 55% |
| Nc1nc(-c2ccc3c(N)n[nH]c3c2)cc(N2CCCC2)n1 [GSK2227430] | 0 | 0 | 9 | 36 | 0 | 0 | 0 | 0 | 25 | 0 |  |  |  |  |  |  |  |  |  |  |
| COC(=O)Nc1nc2cc(Oc3ccc(NC(=O)Nc4cc(F)ccc4F)cc3)ccc2[nH]1.Cl [GW701424] | 0 | 11 | 13 | 53 | 98.8 | 71 | 37 | 0 | 29 | 13 |  |  |  |  |  |  |  |  |  |  |
